Experimental findings from PubChem BioAssay AID602252 (Broad Institute, 2012) are described below.

Usually inhibition stands for the relative decrease from the control value, in per cent.

Each structure is given as a SMILES string. The whole screen tested about 300,000 compounds, of which about 2,700 (0.9%) were called active. For the sample, actives were picked, then their nearest neighbours and some compounds at random. A number with no mark means an inactive call.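 How the source made its calls: active means mean inhibition of at least 30% with at least half of replicates also reaching 30%; inconclusive means no clear call, values can overlap the other calls; inactive means the rest.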

This assay has as its target Golgi-associated PDZ and coiled-coil motif-containing protein (Homo sapiens) (UniProt Q9HD26). Nature of the assay: blockade of CAL PDZ-reporter peptide interaction – biochemical, fluorescence polarization, untagged CAL PDZ, HTS, primary screen (AID 602252).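 Further: 0% = DMSO neutral control and 100% = excess unlabeled competitor peptide PRC23.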 The settings on record: purified CAL PDZ, TMR-peptide fluorescence polarization, 1 h; at 24.9 µM; stronger effect = higher value. In general terms: Fluorescence polarisation rises when a labelled molecule tumbles more slowly, as on binding a larger partner.
Turning to `Cc1ccc(-n2c(C)cc(/C=C3\C(=O)NC(=O)N(C)C3=O)c2C)cc1C`, the inhibition was 0.186%.

`CC=C(C)C(=O)OC1CCN2CC=C(COC(=O)C(O)(C(C)OC)C(C)(C)O)C12` (stereo not given): the inhibition was -2.7%. On to `COC1C(O)C(C)OC(OC2CCC3(C=O)C(CCC4C3CCC3(C)C(C5=CC(=O)OC5)CCC43O)C2)C1O` (stereo not given), for which the inhibition was -0.006%.

Turning to `CC12CCC(O)CC1CCC1C2CCC2(C)C(C(=O)CC(O)C(F)(F)F)CCC12` (stereo not given), the inhibition was -6.37%. For `O=C(c1ccccc1)C(O)(CN1CCCCC1)c1ccccc1` (stereo not given), the inhibition was -5.06%. As to `CC(=O)OC1C2(CC3N4C(=O)C5(CO)SSC4(CC31O)C(=O)N5C)OC(C)C(C)(C)C2=O` (stereo not given), the inhibition is 1.68%. `Cc1ccnc(-n2c(C)cc(/C=C3\C(=O)NC(=S)N(C)C3=O)c2C)c1`: the inhibition was -1.9%. Consider `COc1ccccc1-n1c(O)c(C=NC2CC2)c(=O)[nH]c1=O`, for which the inhibition is -5.85%. Take `CCOC(=O)C1(c2ccccc2)CCN(CC(O)c2ccc(NC(C)=O)cc2)CC1` (stereo not given): the inhibition was -0.121%. Regarding `CCOC(=O)CC(SP1(=S)OCC2(CCCCO2)C(C2CCCCO2)O1)C(=O)OCC` (stereo not given), the inhibition was 0.015%.

As to `Cc1ccc(-n2c(O)c(C=NCC3CCCO3)c(=O)[nH]c2=O)c(C)c1` (stereo not given), the inhibition is 62.7% (active).

As to `CC1C(=O)OC2CCN3CC=C(COC(=O)C(C)(O)C1(C)O)C23` (stereo not given), the inhibition was 56.3% (active).

Turning to `CC(=NCC1CCCO1)c1c(O)n(-c2ccccc2)c(=O)[nH]c1=O` (stereo not given), the inhibition is -0.888%.

Regarding `Cc1cc(C=C2C(=O)NC(=O)NC2=O)c(C)n1-c1ccncc1`, the inhibition was 49.2% (active). `CCC(C)(O)C(=O)OC1C(=O)OC2CC3C(C)=CC(=O)C(O)C3(C)C3C4(O)OCC23C1C(C)C4O` (stereo not given): the inhibition is -3%.
